Laboratory results published in the supplement of paper PMC7695840.
Where a name gives a salt, the structure may show the parent alone.

Assays:
[1] = tested on: Staphylococcus aureus MW2 delta-mecA (mecA-); experiment: normalized GFP fluorescence (growth of mecA- strain) (fraction of control range); higher = more growth of mecA- strain; details: compound concentration: 150 uM; cefoxitin: subinhibitory; fluorescent label: GFP
Outline: (§1)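 Two pre-induced S. aureus MW2 strains, one with the gene labeled by DsRed and one lacking it labeled by GFP, were mixed 1:1 in LB with a subinhibitory antibiotic dose set daily. The mix went at 5 µL/well onto 150 μM compound (1.5% DMSO) in 1536-well plates, single replicate, and grew unshaken 20 h at 37 °C, 90% humidity. DsRed (540/590) and GFP (485/520) values were scaled per plate between single-strain control medians, and plates with high untreated ratios or rows with DsRed/GFP >10 were left out.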

[2] = tested on: Staphylococcus aureus MW2 (mecA+); experiment: normalized DsRed fluorescence (growth of mecA+ strain) (fraction of control range); higher = more growth of mecA+ strain; details: compound concentration: 150 uM; cefoxitin: subinhibitory; fluorescent label: DsRed
Outline: as §1

Compound | normalized GFP fluorescence [1] | normalized DsRed fluorescence [2]
CCCCC(=O)N(Cc1ccc(-c2ccccc2-c2nnn[nH]2)cc1)[C@H](C(=O)O)C(C)C | 0.105 | 0.898
C#CCN[C@@H]1CCc2ccccc21 | 0.911 | 0.693
CC(C)COCC(CN(Cc1ccccc1)c1ccccc1)N1CCCC1 (stereo not given) | 0.00856 | 0.96
COc1c2occc2cc2ccc(=O)oc12 | 0.476 | 0.402
CC[C@]1(O)C[C@@H]2CN(CCc3c([nH]c4ccccc34)[C@@](C(=O)OC)(c3cc4c(cc3OC)N(C)[C@H]3[C@@](O)(C(=O)OC)[C@H](OC(C)=O)[C@]5(CC)C=CCN6CC[C@]43[C@@H]65)C2)C1 [Vinblastine] | 0.0776 | 0.851
OCc1cccnc1 | 0.896 | 0.471
OCc1ccccc1O | 0.351 | 0.713
CC(C)c1nc(CN(C)C(=O)N[C@H](C(=O)N[C@@H](Cc2ccccc2)C[C@H](O)[C@H](Cc2ccccc2)NC(=O)OCc2cncs2)C(C)C)cs1 [Ritonavir] | 0.0352 | 1.01
CCc1nc(N)nc(N)c1-c1ccc(Cl)cc1 | 0.211 | 0.879
O=C(O)CCC(=O)Nc1ccc(S(=O)(=O)Nc2nccs2)cc1 | 0.332 | 1.01
COC(=O)Nc1nc2cc(Sc3ccccc3)ccc2[nH]1 | 0.378 | 0.601
CN1CCCC(n2nc(Cc3ccc(Cl)cc3)c3ccccc3c2=O)CC1 (stereo not given) [Azelastine hydrochloride (Astelin)] | 0.112 | 1.13
Cc1ccccc1C(OCCN(C)C)c1ccccc1 (stereo not given) | 0.779 | 1.23
CCN(CC)CCOC(=O)c1ccc(N)cc1 | 0.335 | 0.634
O=C(C1CCCCC1)N1CC(=O)N2CCc3ccccc3C2C1 (stereo not given) | 0.421 | 0.542
CC(=O)O[C@@]12CO[C@@H]1C[C@H](O)[C@@]1(C)C(=O)[C@H](O)C3=C(C)[C@@H](OC(=O)[C@H](O)[C@@H](NC(=O)OC(C)(C)C)c4ccccc4)C[C@@](O)([C@@H](OC(=O)c4ccccc4)[C@H]21)C3(C)C [Docetaxel (Taxotere)] | 0.11 | 0.768
Cc1ccccc1N1C(=O)c2cc(S(N)(=O)=O)c(Cl)cc2NC1C (stereo not given) | 0.113 | 1.33
NCCCCCC(=O)O | 0.967 | 0.727
Cc1nc(C)c(Cl)c(O)c1Cl | 0.341 | 0.741
CN(C)CCOC(c1ccc(Cl)cc1)c1ccccn1 (stereo not given) | 0.55 | 0.618

Compound | normalized GFP fluorescence [1] | normalized DsRed fluorescence [2]
NC(=O)OCC(COC(N)=O)c1ccccc1 [Felbamate] | 0.382 | 0.864
CC(C)N1CCN(c2ccc(OCC3COC(Cn4cncn4)(c4ccc(Cl)cc4Cl)O3)cc2)CC1 (stereo not given) | 0.199 | 0.734
O=NN(CCCl)C(=O)NC1CCCCC1 | 0.569 | 0.767
Clc1ccc(COC(Cn2ccnc2)c2ccc(Cl)cc2Cl)cc1 (stereo not given) [Econazole nitrate (Spectazole)] | -0.00195 | 0.01
Clc1ccc(CCC(Cn2ccnc2)Sc2c(Cl)cccc2Cl)cc1 (stereo not given) | -0.00294 | 0.01
CC(C)NCC(O)COc1ccc(CC(N)=O)cc1 (stereo not given) | 0.323 | 0.749
C[C@@H]1O[C@@H](OC[C@H]2O[C@@H](Oc3c(-c4ccc(OCCO)c(OCCO)c4)oc4cc(OCCO)cc(O)c4c3=O)[C@H](O)[C@@H](O)[C@@H]2O)[C@H](O)[C@H](O)[C@H]1O [Troxerutin] | 0.934 | 0.471
CCCSc1ccc2[nH]c(NC(=O)OC)nc2c1 | 0.251 | 0.742
Cc1ccnc2c1NC(=O)c1cccnc1N2C1CC1 | 0.755 | 0.431
O=C1c2c(O)ccc(O)c2C(=O)c2c(NCCNCCO)ccc(NCCNCCO)c21 | 0.184 | 1.12
CNCc1ccc(-c2[nH]c3cc(F)cc4c3c2CCNC4=O)cc1 | 0.424 | 0.641
CCN(CC)CCNC(=O)c1ccc(N)cc1 | 0.328 | 0.696
CCC(=O)OCC(=O)[C@@]1(OC(=O)CC)[C@@H](C)C[C@H]2[C@@H]3CCC4=CC(=O)C=C[C@]4(C)[C@@]3(Cl)[C@@H](O)C[C@@]21C | 0.322 | 0.958
CCN1CCCC(OC(=O)C(c2ccccc2)c2ccccc2)C1 (stereo not given) | 0.427 | 0.501
CC(=O)O[C@]1(C(C)=O)CC[C@H]2[C@@H]3C=C(Cl)C4=CC(=O)[C@@H]5C[C@@H]5[C@]4(C)[C@H]3CC[C@@]21C | 0.239 | 0.593
c1cnc2cc3c(cc2n1)[C@@H]1CNC[C@H]3C1 [Varenicline tartrate] | 0.504 | 0.508
N[C@@H](Cc1cc(I)c(Oc2cc(I)c(O)c(I)c2)c(I)c1)C(=O)O | 0.297 | 0.575
NS(=O)(=O)Cc1noc2ccccc12 [Zonisamide] | 0.595 | 0.893
CCCNC(C)C(=O)Nc1c(C)csc1C(=O)OC (stereo not given) [Articaine HCl] | 0.567 | 0.672
CN(C)CCOC(=O)C(c1ccccc1)C1(O)CCCC1 (stereo not given) | 0.34 | 0.757
